# The sample as a whole holds a higher share of the strongest signals than the screen did.
# B1: Gal 4 (Canis lupus) (protein)
# chain: MAYVPAPGYQPTYNPTLPYNKPIPGGLSVGMSVYIQGITSEHMRRFCVNFVAGAHPGSDIAFHFNPRFDGWDKVVFNSHLGGKWGSEEKKRSMPFRKGTHFELVFMVLAEHYKVVVNGNPFYEFGHRLPLQLVTHLQVEGDVELQSINFIGGTQPLGQGPGHTQQQPSSLPTMEGPPVFNPPVPFRKRLQGGLTVRRTVIIKGFVPFTSKSFVINFMVESSGDLALHINPRLTEGLVVRNSCLNGSWGSEDRKLSYNPFIPGQFFDLSIRCGMDRFKVYANGQHLFDFSHRLLALQNVDMLEINGDVTLSYIQV
# How the values were obtained:
# Experiment in all cases: glycan array binding signal (z-score within array); higher = stronger binding
# Conditions in all cases: glycan notation: IUPAC condensed, linker removed
# [1] = target: Fuc(a1-2)Gal(b1-4)Glc6S
# How it was run: (§1)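 Columns mapping to the same glycan were averaged after glycan names were converted to IUPAC-condensed notation. The data come from 3228 arrays in the Consortium for Functional Glycomics database, limited to those with an available protein sequence. Binding is reported as a within-array Z-score averaged across arrays of one protein sequence and across linkers.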
# [2] = target: Fuc(a1-2)[Gal(a1-3)]Gal(b1-4)Glc
# How it was run: as §1
# [3] = target: Fuc(a1-2)[Gal(a1-3)]Gal(b1-4)GlcNAc(b1-2)Man(a1-3)[Fuc(a1-2)[Gal(a1-3)]Gal(b1-4)GlcNAc(b1-2)Man(a1-6)]Man(b1-4)GlcNAc(b1-4)GlcNAc
# How it was run: as §1
# [4] = target: Fuc(a1-2)[GalNAc(a1-3)]Gal
# How it was run: as §1
# [5] = target: Fuc(a1-2)[GalNAc(a1-3)]Gal(b1-4)Glc
# How it was run: as §1
# [6] = target: Fuc(a1-2)[GalNAc(a1-3)]Gal(b1-4)GlcNAc(b1-2)Man(a1-3)[Fuc(a1-2)[GalNAc(a1-3)]Gal(b1-4)GlcNAc(b1-2)Man(a1-6)]Man(b1-4)GlcNAc(b1-4)GlcNAc
# How it was run: as §1
# [7] = target: Fuc(a1-2)[GalNAc(a1-3)]Gal(b1-4)GlcNAc(b1-3)Gal(b1-4)GlcNAc
# How it was run: as §1
# [8] = target: Fuc(a1-2)[GalNAc(a1-3)]Gal(b1-4)GlcNAc(b1-3)Gal(b1-4)GlcNAc(b1-3)Gal(b1-4)GlcNAc
# How it was run: as §1
# [9] = target: Fuc(a1-3)[Gal(b1-4)]GlcNAc
# How it was run: as §1
# [10] = target: Fuc(a1-3)[GalNAc(b1-4)]GlcNAc
# How it was run: as §1
# [11] = target: Gal(b1-3)GalNAc(a1-3)[Fuc(a1-2)]Gal(b1-4)Glc
# How it was run: as §1
# [12] = target: Gal(b1-3)GalNAc(a1-3)[Fuc(a1-2)]Gal(b1-4)GlcNAc
# How it was run: as §1
# [13] = target: Gal(b1-3)GlcNAc(a1-6)Gal(b1-4)GlcNAc
# How it was run: as §1
# [14] = target: Gal(b1-3)GlcNAc(b1-3)Gal(b1-4)GlcNAc(b1-6)[Gal(b1-3)GlcNAc(b1-3)]Gal(b1-4)Glc
# How it was run: as §1
# [15] = target: Gal(b1-4)GalNAc(a1-3)[Fuc(a1-2)]Gal(b1-4)GlcNAc
# How it was run: as §1
# [16] = target: Gal(b1-4)GlcNAc(b1-2)Man(a1-3)[GlcNAc(b1-2)Man(a1-6)]Man(b1-4)GlcNAc(b1-4)GlcNAc
# How it was run: as §1
# [17] = target: Gal(b1-4)GlcNAc(b1-2)Man(a1-6)Man(b1-4)GlcNAc(b1-4)GlcNAc
# How it was run: as §1
# [18] = target: Gal4S(b1-4)GlcNAc
# How it was run: as §1
# [19] = target: Gal6S(b1-3)GlcNAc
# How it was run: as §1
# [20] = target: GlcA(b1-3)GlcNAc
# How it was run: as §1
# [21] = target: GlcNAc(a1-4)Gal(b1-4)GlcNAc(b1-3)Gal(b1-4)Glc
# How it was run: as §1
# [22] = target: GlcNAc(b1-2)Man(a1-3)[GlcNAc(b1-4)][GlcNAc(b1-2)Man(a1-6)]Man(b1-4)GlcNAc(b1-4)GlcNAc
# How it was run: as §1
# [23] = target: GlcNAc(b1-2)[GlcNAc(b1-6)]Man(a1-6)[GlcNAc(b1-2)Man(a1-3)]Man(b1-4)GlcNAc(b1-4)GlcNAc
# How it was run: as §1
# [24] = target: GlcNAc(b1-2)[GlcNAc(b1-6)]Man(a1-6)[GlcNAc(b1-2)Man(a1-3)][GlcNAc(b1-4)]Man(b1-4)GlcNAc(b1-4)GlcNAc
# How it was run: as §1
# [25] = target: GlcNAc(b1-4)[GlcNAc(b1-6)]GalNAc
# How it was run: as §1
# [26] = target: Man(a1-2)Man(a1-3)Man
# How it was run: as §1
# [27] = target: Man(a1-6)Man
# How it was run: as §1
# [28] = target: Neu5Ac(a2-3)Gal
# How it was run: as §1
# [29] = target: Neu5Ac(a2-3)Gal(b1-3)GalNAc
# How it was run: as §1
# [30] = target: Neu5Ac(a2-3)Gal(b1-3)[Neu5Ac(a2-3)Gal(b1-4)]GlcNAc
# How it was run: as §1
# [31] = target: Neu5Ac(a2-3)Gal(b1-4)GlcNAc(b1-3)Gal(b1-4)GlcNAc(b1-3)Gal(b1-4)GlcNAc
# How it was run: as §1
# [32] = target: Neu5Ac(a2-3)Gal6S(b1-4)GlcNAc
# How it was run: as §1
# [33] = target: Neu5Ac(a2-6)Gal(b1-3)GlcNAc(b1-3)[Gal(b1-4)GlcNAc(b1-6)]Gal(b1-4)Glc
# How it was run: as §1
# [34] = target: Neu5Ac(a2-6)Gal(b1-4)GlcNAc(b1-2)Man(a1-3)Man(b1-4)GlcNAc(b1-4)GlcNAc
# How it was run: as §1
# [35] = target: Neu5Ac(a2-6)Gal(b1-4)GlcNAc(b1-3)Gal(b1-4)GlcNAc
# How it was run: as §1
binder,measurement,setting,value
B1,glycan array binding signal (z-score),[1],0.071
same,glycan array binding signal (z-score),[2],8.77
same,glycan array binding signal (z-score),[3],2.77
same,glycan array binding signal (z-score),[4],-0.155
same,glycan array binding signal (z-score),[5],5.95
same,glycan array binding signal (z-score),[6],3.76
same,glycan array binding signal (z-score),[7],7.32
same,glycan array binding signal (z-score),[8],0.359
same,glycan array binding signal (z-score),[9],-0.151
same,glycan array binding signal (z-score),[10],-0.147
same,glycan array binding signal (z-score),[11],11.1
same,glycan array binding signal (z-score),[12],2.63
same,glycan array binding signal (z-score),[13],-0.137
same,glycan array binding signal (z-score),[14],-0.146
same,glycan array binding signal (z-score),[15],3.3
same,glycan array binding signal (z-score),[16],-0.154
same,glycan array binding signal (z-score),[17],-0.156
same,glycan array binding signal (z-score),[18],-0.144
same,glycan array binding signal (z-score),[19],-0.135
same,glycan array binding signal (z-score),[20],0.144
same,glycan array binding signal (z-score),[21],-0.147
same,glycan array binding signal (z-score),[22],-0.148
same,glycan array binding signal (z-score),[23],-0.148
same,glycan array binding signal (z-score),[24],-0.148
same,glycan array binding signal (z-score),[25],-0.147
same,glycan array binding signal (z-score),[26],-0.142
same,glycan array binding signal (z-score),[27],-0.148
same,glycan array binding signal (z-score),[28],-0.152
same,glycan array binding signal (z-score),[29],-0.145
same,glycan array binding signal (z-score),[30],-0.156
same,glycan array binding signal (z-score),[31],-0.153
same,glycan array binding signal (z-score),[32],-0.16
same,glycan array binding signal (z-score),[33],-0.151
same,glycan array binding signal (z-score),[34],-0.151
same,glycan array binding signal (z-score),[35],-0.151

# — the supplement of paper PMC8728848
